In PMC4336329 (PLoS ONE, 2015):
Among all 310,000 compounds or so, about 14,000 (4.5%) showed an effect of 50% or more. Effects have a minus sign here. The sample holds strong results, similar compounds and a random draw of the others, so the mix is not that of the screen.
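Also: peak tail current of the secondary pulse compared with the same well before compound.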

These molecules were tested against human ether-à-go-go-related gene (hERG) potassium channel (human, UniProt Q12809) (assay: primary screen, population patch clamp on CHO cells stably expressing hERG; higher = less effect of the substance).
Sequence of human ether-à-go-go-related gene (hERG) potassium channel (Q12809 whole entry, looked up): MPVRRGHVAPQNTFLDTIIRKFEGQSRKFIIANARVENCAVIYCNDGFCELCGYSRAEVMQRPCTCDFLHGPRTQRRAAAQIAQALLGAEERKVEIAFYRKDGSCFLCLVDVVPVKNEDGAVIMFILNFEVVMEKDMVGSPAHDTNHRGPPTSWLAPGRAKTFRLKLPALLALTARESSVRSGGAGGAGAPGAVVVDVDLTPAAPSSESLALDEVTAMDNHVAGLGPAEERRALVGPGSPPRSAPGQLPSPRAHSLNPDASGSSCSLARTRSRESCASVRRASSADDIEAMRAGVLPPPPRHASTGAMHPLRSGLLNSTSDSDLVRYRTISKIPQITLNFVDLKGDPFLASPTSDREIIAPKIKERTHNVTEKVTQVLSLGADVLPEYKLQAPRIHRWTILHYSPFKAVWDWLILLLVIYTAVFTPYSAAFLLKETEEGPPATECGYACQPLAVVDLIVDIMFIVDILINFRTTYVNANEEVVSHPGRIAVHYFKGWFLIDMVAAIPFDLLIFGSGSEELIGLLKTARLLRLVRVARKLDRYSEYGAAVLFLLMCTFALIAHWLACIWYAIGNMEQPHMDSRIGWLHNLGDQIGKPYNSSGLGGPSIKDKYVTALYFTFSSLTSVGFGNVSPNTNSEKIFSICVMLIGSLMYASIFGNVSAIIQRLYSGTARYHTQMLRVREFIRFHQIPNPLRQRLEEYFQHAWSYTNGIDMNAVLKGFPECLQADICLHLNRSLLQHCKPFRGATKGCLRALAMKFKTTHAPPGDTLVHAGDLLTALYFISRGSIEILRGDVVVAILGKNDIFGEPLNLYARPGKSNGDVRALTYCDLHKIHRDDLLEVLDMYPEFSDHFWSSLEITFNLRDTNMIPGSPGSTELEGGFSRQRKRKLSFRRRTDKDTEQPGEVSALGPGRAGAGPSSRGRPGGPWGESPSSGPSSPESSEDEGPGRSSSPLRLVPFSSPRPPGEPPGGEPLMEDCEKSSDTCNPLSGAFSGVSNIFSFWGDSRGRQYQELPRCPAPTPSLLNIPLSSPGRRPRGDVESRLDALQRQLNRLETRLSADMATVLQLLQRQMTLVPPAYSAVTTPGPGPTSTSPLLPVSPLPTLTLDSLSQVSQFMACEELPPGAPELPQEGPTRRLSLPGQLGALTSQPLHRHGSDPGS
In the case of OC1C=CSc2nc3ccccc3n21 (stereo not shown), the “hERG current change (%, negative = inhibition) at 10uM” value is reported as 4.02%.
In the case of O=C(COC(=O)CCNS(=O)(=O)c1ccc2c(c1)OCCO2)NC1CCCc2ccccc21 (stereo not shown), the “hERG current change (%, negative = inhibition) at 10uM” value is reported as -0.954%.
In the case of Cc1ccc(NC(=O)[C@H](Cc2ccccc2)NC(=O)[C@@H]2Cc3ccccc3CN2)c(C)c1, the “hERG current change (%, negative = inhibition) at 10uM” value is reported as -5.23%.
In the case of COc1cc(-c2nc(CN3CCN(c4ncccn4)CC3)c(C)o2)ccc1F, the “hERG current change (%, negative = inhibition) at 10uM” value is reported as -9.65%.
COc1ccc(C(=O)C2CCCN(Cc3cccn3-c3nccs3)C2)cc1OC (stereo not shown) was tested, and the “hERG current change (%, negative = inhibition) at 10uM” value was -82%.
With CC(C)NC(=S)N1CCN(C(c2ccccc2)c2ccccc2)CC1 the “hERG current change (%, negative = inhibition) at 10uM” value was -34.7%.
For O=C(COc1ccccc1)Nc1nnc(COc2ccccc2)s1, the “hERG current change (%, negative = inhibition) at 10uM” value was 4.24%.
For Cc1ccnc(NS(=O)(=O)c2cccc([N+](=O)[O-])c2)c1, the “hERG current change (%, negative = inhibition) at 10uM” value was 0.0315%.
In the case of COc1ccc(C2CC(c3cccs3)=NN2C(=O)CSc2nc3ccccc3s2)cc1 (stereo not shown), the “hERG current change (%, negative = inhibition) at 10uM” value is reported as -6.91%.
For Cn1c2ccccc2c2nnc(SCC(=O)Nc3cccc(O)c3)nc21, the “hERG current change (%, negative = inhibition) at 10uM” value was -45.6%.
For N/C(Cc1ccc([N+](=O)[O-])cc1)=N\OC(=O)c1ccccc1Br, the “hERG current change (%, negative = inhibition) at 10uM” value was -57.7%.
With CC1Cc2cc(S(=O)(=O)NCCc3ccccc3)ccc2N1C(=O)C1CC1 (stereo not shown) the “hERG current change (%, negative = inhibition) at 10uM” value was 13.7%.
For COC(=O)C(C)N(c1ccc(C)cc1)S(=O)(=O)c1c(C)[nH]c(=O)[nH]c1=O (stereo not shown), the “hERG current change (%, negative = inhibition) at 10uM” value was 1.72%.
CCOc1ccc(CN2CCN(Cc3cccn3-c3nccs3)CC2CCO)cc1 (stereo not shown) was tested, and the “hERG current change (%, negative = inhibition) at 10uM” value was -76.1%.
For CCOC(=O)c1nc2cc3n(c(C)c-2c1C)C(C)C(CC)=C3C.Cl (stereo not shown), the “hERG current change (%, negative = inhibition) at 10uM” value was -66.7%.
With COc1ccc(S(=O)(=O)NCC(=O)N(CC(=O)NCc2ccco2)Cc2ccccc2)cc1 the “hERG current change (%, negative = inhibition) at 10uM” value was -10.6%.
With CCCn1c(N)c(C(=O)CSc2nnc(Cc3ccccc3)o2)c(=O)n(C)c1=O the “hERG current change (%, negative = inhibition) at 10uM” value was -0.939%.
For Cc1ccc(N/C=C/C(=O)c2ccco2)c(O)c1, the “hERG current change (%, negative = inhibition) at 10uM” value was 8.63%.
Cn1c(=O)c(C(=O)CN2CCN(Cc3ccc4c(c3)OCO4)CC2)c(N)n(Cc2ccccc2)c1=O was tested, and the “hERG current change (%, negative = inhibition) at 10uM” value was -66.8%.
In the case of COc1ccccc1N1CCN(c2nc3ccccc3nc2C(C#N)C(=O)OC(C)C)CC1 (stereo not shown), the “hERG current change (%, negative = inhibition) at 10uM” value is reported as -12%.
In the case of CCOC(=O)N1CCN(Cc2nc3cc(NC(=O)c4cccs4)ccc3n2C)CC1, the “hERG current change (%, negative = inhibition) at 10uM” value is reported as -74.7%.
In the case of Cc1nn(CCC(=O)O)c(C)c1C, the “hERG current change (%, negative = inhibition) at 10uM” value is reported as 5.72%.
COc1cc(OC)cc(C(=O)N2CCC(N3CCN(c4ccccc4)CC3)CC2)c1 was tested, and the “hERG current change (%, negative = inhibition) at 10uM” value was -26.9%.
CC(C)(O[C@@H]1O[C@H](CO)[C@@H](O)[C@H](O)[C@H]1O)[C@@H]1CC=C(C(=O)O)CC1 was tested, and the “hERG current change (%, negative = inhibition) at 10uM” value was 15.5%.
With COc1ccc(CCNC(=O)C(=O)NCC2CCCO2)cc1OC (stereo not shown) the “hERG current change (%, negative = inhibition) at 10uM” value was 3.13%.
With O=C(NCCN1CCN(C(=O)c2ccc(F)cc2)CC1)C(=O)NCc1ccccc1 the “hERG current change (%, negative = inhibition) at 10uM” value was -73.9%.
COc1ccc(Cl)cc1NC(=O)CN1CCC(n2nnc3cc(C)ccc32)CC1 was tested, and the “hERG current change (%, negative = inhibition) at 10uM” value was -24.2%.
With CCc1ccc(NC(=O)Nn2cnnc2)cc1 the “hERG current change (%, negative = inhibition) at 10uM” value was 23.7%.
For Brc1ccc(-c2csc3[n+]2CCCCC3)cc1.[Br-], the “hERG current change (%, negative = inhibition) at 10uM” value was -6.25%.
With CCCC(=O)Nc1ccc(C(=O)N/N=C/c2cccnc2)cc1 the “hERG current change (%, negative = inhibition) at 10uM” value was -8.24%.
CCCCN(CCCC)CCCNC(=O)CN1C(=O)COc2ccc(S(=O)(=O)N3CCC(C)CC3)cc21 was tested, and the “hERG current change (%, negative = inhibition) at 10uM” value was -74.8%.
In the case of COc1cc2c(cc1OC)C(C)NCC2.Cl (stereo not shown), the “hERG current change (%, negative = inhibition) at 10uM” value is reported as 14.1%.
For Cc1ccc(CNC(=O)CCSCc2ccc(C)cc2)cc1, the “hERG current change (%, negative = inhibition) at 10uM” value was -2.27%.
In the case of COc1ccc(CC(=O)N(C)CC(=O)Nc2ccccc2SC)cc1, the “hERG current change (%, negative = inhibition) at 10uM” value is reported as 8.56%.
For CN(CC1CCCN(CCc2ccc(Cl)cc2)C1)C(=O)C(=O)c1ccco1 (stereo not shown), the “hERG current change (%, negative = inhibition) at 10uM” value was -74.5%.
O=C(CCCC(=O)N(CC(=O)NC1CCCC1)c1ccc(F)c(Cl)c1)Nc1ccccn1 was tested, and the “hERG current change (%, negative = inhibition) at 10uM” value was -9.24%.
Cn1ncc(Cl)c1C(=O)NCc1ccc(Cl)cc1 was tested, and the “hERG current change (%, negative = inhibition) at 10uM” value was -13.3%.
O=C(Nc1nsc(-c2ccccc2)n1)c1ccc(F)cc1 was tested, and the “hERG current change (%, negative = inhibition) at 10uM” value was -24.6%.
For COc1ccc(-c2csc3ncn(Cc4ccccc4)c(=O)c23)cc1, the “hERG current change (%, negative = inhibition) at 10uM” value was -0.922%.
For O=C(CCN1CCCCC1)Nc1ccc(Cl)cc1C(=O)c1ccccc1, the “hERG current change (%, negative = inhibition) at 10uM” value was -72.6%.
NC(=O)c1ccsc1NC(=O)CCS(=O)(=O)c1ccc(F)cc1 was tested, and the “hERG current change (%, negative = inhibition) at 10uM” value was -2.69%.
With COc1cc(Cl)c(CC(=O)c2c[nH]c3ccccc23)cc1OC the “hERG current change (%, negative = inhibition) at 10uM” value was 15.9%.
With O=C(CNCC1CCCCC1)Nc1ccc(N2CCCCC2)cc1.O=C(O)C(=O)O the “hERG current change (%, negative = inhibition) at 10uM” value was -17.3%.
O=C(CCS(=O)(=O)c1ccc2c(c1)NC(=O)CS2)NCCc1ccccc1 was tested, and the “hERG current change (%, negative = inhibition) at 10uM” value was 8.31%.
Cc1cccc(/C=N/n2c(C)nnc2C)c1 was tested, and the “hERG current change (%, negative = inhibition) at 10uM” value was -0.651%.
With COc1ccc(CN2CCCC(CNC(=O)c3ccc(F)cc3)C2)c(F)c1 (stereo not shown) the “hERG current change (%, negative = inhibition) at 10uM” value was -75.4%.
For CCN(CC)S(=O)(=O)c1ccc(OC)c(NC(=O)CC2CCCC2)c1, the “hERG current change (%, negative = inhibition) at 10uM” value was -10.8%.
With OCc1nc2ccccc2n1CCCCOc1ccccc1 the “hERG current change (%, negative = inhibition) at 10uM” value was 0.828%.
In the case of O=C(NCc1ccco1)c1ccc2c(=O)n(Cc3ccco3)c(SCC(=O)N3CCCC3)nc2c1, the “hERG current change (%, negative = inhibition) at 10uM” value is reported as -76.4%.
In the case of Cn1c(=O)c2c(nc(SCc3ccc(F)cc3)n2C)n(C)c1=O, the “hERG current change (%, negative = inhibition) at 10uM” value is reported as 1.9%.
With Br.COc1ccc(C2=CSC3=NCCN23)cc1OC the “hERG current change (%, negative = inhibition) at 10uM” value was -6.58%.
In the case of CC(C)C(c1nnnn1Cc1ccccc1)N1CCN(Cc2ccco2)CC1.Cl (stereo not shown), the “hERG current change (%, negative = inhibition) at 10uM” value is reported as -32.1%.
CCOc1ccc(C(=O)Nc2cc(S(=O)(=O)Nc3ccccc3Cl)ccc2N2CCOCC2)cc1 was tested, and the “hERG current change (%, negative = inhibition) at 10uM” value was 6.95%.
CCC1(CC)C(=O)N(C)C(=O)NC1=Nc1ccccc1 was tested, and the “hERG current change (%, negative = inhibition) at 10uM” value was 15.8%.
For Cc1cc(C(=O)NC2CC(C)(C)Cc3c2cnn3-c2cccc(F)c2)nn1C (stereo not shown), the “hERG current change (%, negative = inhibition) at 10uM” value was -2.79%.
